Common to all, as to assay: DAPPL (digital affinity profiling via proximity ligation, sequencing); 10 mM Tris-HCl pH 7.5, 50 mM NaCl, 1 mM DTT, 4% glycerol, room temperature, 30 min; GST-TFs on glutathione beads, 16-mer random dsDNA library, 0.1% formaldehyde crosslink after washing; high values mean tight binding
What all share (conditions): protein: recombinant; tags: N-terminal GST; dsDNA, one strand shown

Experiment [1] concerns the target T1, FLI1 (Homo sapiens, UniProt Q01543 1-452).
T1 sequence: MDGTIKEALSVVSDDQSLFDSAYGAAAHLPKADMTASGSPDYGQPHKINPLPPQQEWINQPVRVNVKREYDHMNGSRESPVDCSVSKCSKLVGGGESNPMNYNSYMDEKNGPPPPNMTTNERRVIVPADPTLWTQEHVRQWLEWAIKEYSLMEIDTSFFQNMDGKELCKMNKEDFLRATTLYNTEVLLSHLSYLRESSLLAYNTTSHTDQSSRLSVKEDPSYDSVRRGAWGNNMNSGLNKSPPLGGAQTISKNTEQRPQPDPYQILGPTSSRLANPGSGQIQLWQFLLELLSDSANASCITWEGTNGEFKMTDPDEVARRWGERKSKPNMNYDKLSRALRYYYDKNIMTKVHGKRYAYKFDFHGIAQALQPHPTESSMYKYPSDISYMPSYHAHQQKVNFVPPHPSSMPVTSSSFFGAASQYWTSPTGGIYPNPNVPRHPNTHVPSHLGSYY
An outline of the steps: (§1)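 Pools were built from human transcription factors expressed in yeast as GST fusions, captured on glutathione beads and DNA-barcoded, along with a tag-only sample. Incubation with 200 nmole of a 16-mer random double-stranded DNA library lasted 30 min at room temperature in Tris/NaCl/DTT/glycerol buffer, and was followed by washing, 0.1% formaldehyde crosslinking, proximity ligation, PCR amplification and Illumina NextSeq500 sequencing. Binding signal is the quotient of each hexamer's read frequency for a factor and its frequency for the tag-only sample.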

Experiment [2] concerns the target T2, ELK1 (Homo sapiens, UniProt P19419 1-428).
T2 sequence: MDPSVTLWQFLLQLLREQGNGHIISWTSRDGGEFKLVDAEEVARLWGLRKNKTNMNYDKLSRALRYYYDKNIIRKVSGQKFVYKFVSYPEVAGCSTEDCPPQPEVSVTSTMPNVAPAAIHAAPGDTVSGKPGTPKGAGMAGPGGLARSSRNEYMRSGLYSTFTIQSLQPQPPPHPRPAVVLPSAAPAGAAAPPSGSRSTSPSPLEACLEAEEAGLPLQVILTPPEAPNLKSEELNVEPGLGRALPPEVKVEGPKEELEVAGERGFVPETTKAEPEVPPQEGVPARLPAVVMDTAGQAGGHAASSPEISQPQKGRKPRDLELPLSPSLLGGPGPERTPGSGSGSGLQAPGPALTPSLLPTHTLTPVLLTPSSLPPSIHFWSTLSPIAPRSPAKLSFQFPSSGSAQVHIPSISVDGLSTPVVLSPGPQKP
An outline of the steps:
as §1

Experiment [3] concerns the target T3, GABPA (Homo sapiens, UniProt Q06546 1-454).
T3 sequence: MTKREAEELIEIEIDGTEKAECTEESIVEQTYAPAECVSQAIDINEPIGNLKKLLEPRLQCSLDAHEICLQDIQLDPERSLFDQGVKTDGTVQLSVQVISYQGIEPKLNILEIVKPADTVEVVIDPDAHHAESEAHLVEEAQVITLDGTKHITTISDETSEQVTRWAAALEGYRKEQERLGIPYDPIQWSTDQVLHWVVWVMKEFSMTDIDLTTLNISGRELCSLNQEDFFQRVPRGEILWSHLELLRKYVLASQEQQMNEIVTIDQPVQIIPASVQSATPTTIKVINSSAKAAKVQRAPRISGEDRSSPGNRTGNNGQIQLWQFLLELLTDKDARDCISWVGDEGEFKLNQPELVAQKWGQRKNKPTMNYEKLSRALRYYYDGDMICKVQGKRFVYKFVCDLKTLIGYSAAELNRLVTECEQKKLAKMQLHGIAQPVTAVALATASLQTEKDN
Put shortly:
as §1

Experiment [4] has as its target T4, ERG (Homo sapiens, UniProt P11308 1-479).
T4 sequence: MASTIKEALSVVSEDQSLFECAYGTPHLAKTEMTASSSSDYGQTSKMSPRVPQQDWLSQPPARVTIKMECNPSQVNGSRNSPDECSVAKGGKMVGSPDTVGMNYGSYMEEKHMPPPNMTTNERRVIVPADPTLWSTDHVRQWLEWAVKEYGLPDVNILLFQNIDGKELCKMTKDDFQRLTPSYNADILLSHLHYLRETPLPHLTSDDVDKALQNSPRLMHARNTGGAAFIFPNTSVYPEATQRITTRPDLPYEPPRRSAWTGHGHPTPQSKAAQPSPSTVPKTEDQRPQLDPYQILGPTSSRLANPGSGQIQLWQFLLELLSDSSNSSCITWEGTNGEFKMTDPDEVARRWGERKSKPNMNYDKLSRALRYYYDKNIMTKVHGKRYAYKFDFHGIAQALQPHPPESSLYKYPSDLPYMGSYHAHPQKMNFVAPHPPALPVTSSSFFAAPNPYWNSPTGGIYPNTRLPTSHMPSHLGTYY
An outline of the steps: as §1

For experiment [5], the target named is ELF1 (Homo sapiens, UniProt P32519 1-619). Put shortly:
as §1

In experiment [6] the target is T5, EHF (Homo sapiens, UniProt Q9NZC4 1-300).
T5 sequence: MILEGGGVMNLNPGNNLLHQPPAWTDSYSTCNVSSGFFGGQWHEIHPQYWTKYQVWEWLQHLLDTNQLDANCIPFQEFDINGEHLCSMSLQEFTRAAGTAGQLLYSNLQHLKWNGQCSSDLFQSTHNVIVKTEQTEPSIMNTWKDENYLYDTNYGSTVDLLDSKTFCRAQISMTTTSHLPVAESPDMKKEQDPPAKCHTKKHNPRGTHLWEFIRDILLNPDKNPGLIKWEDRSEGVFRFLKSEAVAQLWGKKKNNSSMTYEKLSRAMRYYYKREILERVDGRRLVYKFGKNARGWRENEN
An outline of the steps: as §1

Experiment [7] has as its target SPI1 (Homo sapiens, UniProt P17947 1-270). An outline of the steps: as §1
The target of experiment [8] is SPIB (Homo sapiens, UniProt Q01892 1-262). An outline of the steps:
as §1

Experiment [9] concerns the target T6, ELK3 (Homo sapiens, UniProt P41970 1-407).
T6 sequence: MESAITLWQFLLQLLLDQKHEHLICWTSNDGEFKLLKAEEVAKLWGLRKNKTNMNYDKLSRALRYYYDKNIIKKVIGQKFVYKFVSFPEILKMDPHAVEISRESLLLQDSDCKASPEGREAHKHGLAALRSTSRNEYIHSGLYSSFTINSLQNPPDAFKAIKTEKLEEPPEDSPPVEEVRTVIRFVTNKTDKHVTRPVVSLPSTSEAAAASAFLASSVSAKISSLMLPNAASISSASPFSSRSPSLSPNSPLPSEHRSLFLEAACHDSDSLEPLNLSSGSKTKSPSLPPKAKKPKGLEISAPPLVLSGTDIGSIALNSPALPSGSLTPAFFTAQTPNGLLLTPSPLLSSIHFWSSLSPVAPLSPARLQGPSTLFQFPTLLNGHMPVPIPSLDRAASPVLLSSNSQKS
An outline of the steps: as §1

Experiment [10] addresses SPI1 (Homo sapiens, UniProt P17947 1-270). Put shortly: as §1
This is another data set of the same source.

Chain of SPIB (Q01892 whole entry): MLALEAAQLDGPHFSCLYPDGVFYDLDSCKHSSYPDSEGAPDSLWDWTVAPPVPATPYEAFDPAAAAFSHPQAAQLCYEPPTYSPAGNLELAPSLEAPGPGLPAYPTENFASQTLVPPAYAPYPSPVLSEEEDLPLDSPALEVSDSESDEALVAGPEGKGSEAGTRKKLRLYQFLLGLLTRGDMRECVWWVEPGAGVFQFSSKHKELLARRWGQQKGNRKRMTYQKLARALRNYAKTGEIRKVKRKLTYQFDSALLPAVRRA
Chain of ELF1 (P32519 whole entry): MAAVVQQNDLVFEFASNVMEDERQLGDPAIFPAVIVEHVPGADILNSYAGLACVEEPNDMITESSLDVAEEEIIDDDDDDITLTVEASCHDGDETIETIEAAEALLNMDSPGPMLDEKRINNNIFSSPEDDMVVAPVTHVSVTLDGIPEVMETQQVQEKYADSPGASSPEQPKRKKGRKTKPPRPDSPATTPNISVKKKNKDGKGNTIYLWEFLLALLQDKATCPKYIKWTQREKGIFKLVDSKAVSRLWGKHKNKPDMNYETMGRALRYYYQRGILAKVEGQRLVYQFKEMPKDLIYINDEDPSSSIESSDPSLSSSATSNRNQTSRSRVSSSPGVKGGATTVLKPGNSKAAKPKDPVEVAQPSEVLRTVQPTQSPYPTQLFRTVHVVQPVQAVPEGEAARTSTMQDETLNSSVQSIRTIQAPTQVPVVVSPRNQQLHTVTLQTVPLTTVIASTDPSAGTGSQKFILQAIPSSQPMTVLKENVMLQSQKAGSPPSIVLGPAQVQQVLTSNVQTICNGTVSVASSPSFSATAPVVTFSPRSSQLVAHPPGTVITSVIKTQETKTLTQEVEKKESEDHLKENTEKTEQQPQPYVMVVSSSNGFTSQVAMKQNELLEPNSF

In the case of TCGACT, the binding signal in experiment [1] was 1.33 fold enrichment (6-mer frequency, TF over GST control); in experiment [2] it was 1.34 fold enrichment (6-mer frequency, TF over GST control); in [3], 1.3 fold enrichment (6-mer frequency, TF over GST control); in experiment [4] it was 1.35 fold enrichment (6-mer frequency, TF over GST control); in [5] it was 1.43 fold enrichment (6-mer frequency, TF over GST control); in [6], 1.39 fold enrichment (6-mer frequency, TF over GST control). Moreover, the binding signal in experiment [7] was 1.42 fold enrichment (6-mer frequency, TF over GST control); in experiment [8], 1.39 fold enrichment (6-mer frequency, TF over GST control); in experiment [9], 1.47 fold enrichment (6-mer frequency, TF over GST control).
With TCTCTG, the binding signal in [1] is 1.67 fold enrichment (6-mer frequency, TF over GST control); in [2], 1.67 fold enrichment (6-mer frequency, TF over GST control); in experiment [3], 1.47 fold enrichment (6-mer frequency, TF over GST control); in experiment [4], 1.56 fold enrichment (6-mer frequency, TF over GST control); in experiment [5] it was 1.66 fold enrichment (6-mer frequency, TF over GST control); in experiment [6], 1.62 fold enrichment (6-mer frequency, TF over GST control). In addition, the binding signal in [7] is 1.52 fold enrichment (6-mer frequency, TF over GST control); in [8], 1.5 fold enrichment (6-mer frequency, TF over GST control); in experiment [9] it was 1.52 fold enrichment (6-mer frequency, TF over GST control).
Regarding ATTTCA, the binding signal in experiment [1] was 1.23 fold enrichment (6-mer frequency, TF over GST control); in experiment [2], 1.17 fold enrichment (6-mer frequency, TF over GST control); in [3] it was 1.23 fold enrichment (6-mer frequency, TF over GST control); in experiment [4], 1.25 fold enrichment (6-mer frequency, TF over GST control); in experiment [5], 1.21 fold enrichment (6-mer frequency, TF over GST control); in experiment [6], 1.24 fold enrichment (6-mer frequency, TF over GST control). Moreover, the binding signal is 1.23 fold enrichment (6-mer frequency, TF over GST control) in experiment [7]; 1.26 fold enrichment (6-mer frequency, TF over GST control) in experiment [8]; 1.23 fold enrichment (6-mer frequency, TF over GST control) in experiment [9].
In the case of ACCCAT, the binding signal in experiment [1] was 1.18 fold enrichment (6-mer frequency, TF over GST control); in experiment [2], 1.21 fold enrichment (6-mer frequency, TF over GST control); in experiment [3], 1.33 fold enrichment (6-mer frequency, TF over GST control); in [4] it was 1.23 fold enrichment (6-mer frequency, TF over GST control); in experiment [5] it was 1.25 fold enrichment (6-mer frequency, TF over GST control); in [6], 1.16 fold enrichment (6-mer frequency, TF over GST control). Moreover, the binding signal in experiment [7] was 1.17 fold enrichment (6-mer frequency, TF over GST control); in experiment [8], 1.33 fold enrichment (6-mer frequency, TF over GST control); in experiment [9], 1.24 fold enrichment (6-mer frequency, TF over GST control).
Take TTCCGC: the binding signal in [1] is 3.03 fold enrichment (6-mer frequency, TF over GST control); in experiment [2] it was 3.07 fold enrichment (6-mer frequency, TF over GST control); in experiment [3], 2.79 fold enrichment (6-mer frequency, TF over GST control); in experiment [4] it was 3.22 fold enrichment (6-mer frequency, TF over GST control); in [5] it was 2.85 fold enrichment (6-mer frequency, TF over GST control); in experiment [6] it was 3.08 fold enrichment (6-mer frequency, TF over GST control). Also, the binding signal in experiment [10] is 4.75 fold enrichment (6-mer frequency, TF over GST control); in experiment [8], 3.15 fold enrichment (6-mer frequency, TF over GST control); in [9] it was 3.03 fold enrichment (6-mer frequency, TF over GST control).
Regarding TTAATG, the binding signal in [1] is 1.24 fold enrichment (6-mer frequency, TF over GST control); in experiment [2] it was 1.27 fold enrichment (6-mer frequency, TF over GST control); in [3], 1.3 fold enrichment (6-mer frequency, TF over GST control); in experiment [4], 1.14 fold enrichment (6-mer frequency, TF over GST control); in [5], 1.17 fold enrichment (6-mer frequency, TF over GST control); in experiment [6], 1.19 fold enrichment (6-mer frequency, TF over GST control). The binding signal in experiment [7] is 1.24 fold enrichment (6-mer frequency, TF over GST control); in experiment [8], 1.2 fold enrichment (6-mer frequency, TF over GST control); in [9], 1.14 fold enrichment (6-mer frequency, TF over GST control).
Regarding GCTTCC, the binding signal in [1] is 3.32 fold enrichment (6-mer frequency, TF over GST control); in experiment [2] it was 3.85 fold enrichment (6-mer frequency, TF over GST control); in [3], 3.27 fold enrichment (6-mer frequency, TF over GST control); in experiment [4], 4 fold enrichment (6-mer frequency, TF over GST control); in [5], 3.21 fold enrichment (6-mer frequency, TF over GST control); in experiment [6], 3.72 fold enrichment (6-mer frequency, TF over GST control). Also, the binding signal in [10] is 3.73 fold enrichment (6-mer frequency, TF over GST control); in experiment [8], 3.8 fold enrichment (6-mer frequency, TF over GST control); in experiment [9], 4.31 fold enrichment (6-mer frequency, TF over GST control).

The values above are taken from paper PMC7862700, “An all-to-all approach to the identification of sequence-specific readers for epigenetic DNA modifications on cytosine”.
